ChEMBL document CHEMBL3433997, “St. Jude Leishmania screening dataset” (2016)

Legend:
Type in all cases: functional
[1] = target: Solute carrier family 2, facilitated glucose transporter member 1 (Homo sapiens) (UniProt P11166); experiment: ST_JUDE_LEISH: Cytotoxicity at 2uM final concentration against transgenic Leishmania Mexicana promastigotes LmGLUT1 that are glucose transport deficient and complemented with the human glucose transporter GLUT1. Activity is measured by DNA content using SYBR green in vitro
Sequence of Solute carrier family 2, facilitated glucose transporter member 1 (Homo sapiens) (P11166 whole entry): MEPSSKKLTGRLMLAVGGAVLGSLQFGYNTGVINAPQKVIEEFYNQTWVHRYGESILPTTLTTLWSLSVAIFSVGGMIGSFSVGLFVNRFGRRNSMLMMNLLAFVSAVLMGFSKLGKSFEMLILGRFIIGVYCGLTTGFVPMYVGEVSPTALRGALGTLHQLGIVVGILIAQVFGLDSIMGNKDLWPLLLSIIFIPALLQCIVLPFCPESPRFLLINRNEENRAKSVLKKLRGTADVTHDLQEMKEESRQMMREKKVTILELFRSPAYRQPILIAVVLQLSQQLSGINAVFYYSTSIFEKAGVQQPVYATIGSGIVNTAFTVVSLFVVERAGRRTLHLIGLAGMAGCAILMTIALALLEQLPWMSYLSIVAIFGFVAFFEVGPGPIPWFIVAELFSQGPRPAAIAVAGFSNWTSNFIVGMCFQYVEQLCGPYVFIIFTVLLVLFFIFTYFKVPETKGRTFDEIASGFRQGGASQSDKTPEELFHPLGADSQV

[2] = target: Hexose transporter 1 (Plasmodium falciparum) (UniProt O97467); experiment: ST_JUDE_LEISH: Cytotoxicity at 2uM final concentration against transgenic Leishmania Mexicana promastigotes LmPfHT that are glucose transport deficient and complemented with the Plasmodium falciparum hexose transporter. Activity is measured by DNA content using SYBR green in vitro
[3] = target: Glucose transporter (Leishmania mexicana) (UniProt O61059); experiment: ST_JUDE_LEISH: Cytotoxicity at 2uM final concentration against transgenic Leishmania Mexicana promastigotes LmGT2 that are glucose transport deficient and complemented with the L. Mexicana glucose transporter 2. Activity is measured by DNA content using SYBR green in vitro

SMILES | inhibition [1] | inhibition [2] | inhibition [3]
CC(C)(CN)c1nc(-c2ccc(Br)c(O)c2)c(-c2ccncc2)[nH]1 | 1.39% | 1.51% | 2.58%
c1ccc(Oc2ccc(Nc3ccnc4cc(-c5ccc(CN6CCNCC6)o5)ccc34)cc2)nc1 | 11.2% | 8.71% | 5.3%
CCN(CC)CCN(Cc1ccc(-c2ccc(C(F)(F)F)cc2)cc1)C(=O)Cn1c(CCc2cc(F)cc(F)c2F)nc(=O)c2ccccc21 | 2.05% | 0.76% | -0.7%
c1cc(CN2CCCCC2)cc(-c2csc(-c3nc4ccccc4[nH]3)c2)c1 | 5.65% | 4.57% | 2.67%
Cc1cccc2nc(-c3cccc(-c4ccc(NC(=O)Nc5ccc(Cl)c(Cl)c5)cc4)c3)[nH]c12 | 0.3% | -1.23% | 1.91%
O=C(Nc1cccc(C(F)(F)F)c1)c1cccc(S(=O)(=O)NCC2CCCN2CC2CCCCC2)c1 (stereo unspecified) | 5.37% | 3.21% | 4.26%
Cn1cc(CCNc2ccnc(NCCc3coc4ccccc34)n2)c2ccccc21 | 8.67% | 6.89% | 2.14%
COc1ccc(CCn2c(=N)c(C(=O)NC3CCCC3)cc3c(=O)n4ccccc4nc32)cc1 | 7.26% | 9.43% | 5.98%
COc1ccc(-c2cccc(NC(=O)c3cccc(Cl)c3)c2)cc1CN1CCN(C)CC1 | 11.2% | 12% | 7.77%
CCCc1cc(Cc2cnc(N)nc2N)cc(CCC)c1OC | 4.11% | 1.27% | -2.49%
COc1ccc2ccc(F)c(CCN3CCC(NCc4cc5c(cn4)OCCO5)CC3)c2n1 | 8.37% | 14% | 22.4%
O=C(NOCCCCOc1ccc(Cl)c(Cl)c1)c1ccccc1 | -2.66% | -2.61% | -1.29%
